The experiment can be described thus: NCI Yeast Anticancer Drug Screen. Data for the mlh1 rad18 strain (AID 175). To be noted: S. cerevisiae mlh1 rad18 strain growth inhibition, active compounds read high. Here is the method:
Growth inhibition of yeast strains with defined genetic alterations is measured as a screen for potential anti-cancer activity. Selected strains with alterations in DNA damage repair or cell cycle control were exposed to compounds and growth inhibition was measured relative to vehicle treated controls. The strain used in this assay is mlh1 rad18

[1] abbreviates: at 5.0 µM (retest, dose inferred, filed as 0.5).
The mark [2] stands for this setting: at 50.0 µM (retest, dose inferred, filed as 5.0).

Molecules are shown by their SMILES. This is part of a sample that, as a whole, favours compounds with a hit. Of some 79,000 tested, about 15% had one in any assay. Calls of active or inactive are those of the source. Cut-off read from the data, not from the text of the source: active = growth inhibition above about 70%; inactive = the rest.

As to `CCc1ccc(NS(=O)(=O)c2ccccc2)c([N+](=O)[O-])c1`, the growth inhibition runs as follows: under setting [1], 1% (inactive); under setting [2], 61% (inactive); (at 50.0 µM) 78% (active).

`O=C(c1ccc(Cl)cc1Cl)C(Cl)Cl`: the growth inhibition under setting [1] was 34% (inactive), the growth inhibition under setting [2] is 75% (active) and the growth inhibition (at 50.0 µM) was 88.5% (active).

Regarding `COc1ccccc1/C=C1\Sc2scc(-c3cccc([N+](=O)[O-])c3)[n+]2C1=O`, the growth inhibition under setting [1] is 13% (inactive), the growth inhibition under setting [2] is 96% (active) and the growth inhibition (at 50.0 µM) is 89.2% (active).

With `CCN(CC)CC(O)c1ccc2ccc3ccccc3c2c1` (configuration not stated), the growth inhibition under setting [1] was 3% (inactive), the growth inhibition under setting [2] was 19% (inactive) and the growth inhibition (at 50.0 µM) was 51.1% (inactive).

As to `CC1CCN(CCC(=O)c2ccc(Cl)cc2)CC1`, the growth inhibition reads like this: under setting [1], 21% (inactive); under setting [2], 52% (inactive); (at 50.0 µM) 58.1% (inactive).

With `Cn1ccnc1Oc1ccc(Cl)cc1`, the growth inhibition was -131% (inactive) under setting [1], 74% (active) under setting [2] and 89.2% (active) (at 50.0 µM).

Consider `CCS(=O)(=O)c1ccc(/C=C/C=N/NC(=S)NCC(C)C)cc1`, for which the growth inhibition under setting [1] is 8% (inactive), the growth inhibition under setting [2] is 43% (inactive) and the growth inhibition (at 50.0 µM) was 4% (inactive).

`OC1CSCCCSCCSCCCSC1`: the growth inhibition under setting [1] is -22% (inactive), the growth inhibition under setting [2] was 22% (inactive) and the growth inhibition (at 50.0 µM) is 26.9% (inactive).

`NNc1c(F)c(F)cc(F)c1F`: the growth inhibition under setting [1] is 7% (inactive), the growth inhibition under setting [2] is 36% (inactive) and the growth inhibition (at 50.0 µM) was 25% (inactive).

As to `CC(C)=CC(=O)O[C@@H]1CC(C)(C)CC2C3=CCC4[C@]56CC[C@](O)(OC5)C(C)(C)C6CC[C@@]4(C)C3(C)CC[C@]21C(=O)O` (some centres not stated), the growth inhibition by setting is: under setting [1], -11% (inactive); under setting [2], 90% (active); (at 50.0 µM) 78% (active).

With `Cc1ccc(NC(=O)/C(Cl)=C(\Cl)C(=O)O)cc1C`, the growth inhibition reads like this: under setting [1], 16% (inactive); under setting [2], 99% (active); (at 50.0 µM) 99.3% (active).

Turning to `CCCCCCCCCC/C=C\C(=O)O`, the growth inhibition is 37% (inactive) under setting [1], 69% (inactive) under setting [2] and 73.8% (active) (at 50.0 µM).

Turning to `COc1ccc2ccc3ccccc3c2c1C=O`, the growth inhibition was 14% (inactive) under setting [1], 89% (active) under setting [2] and 57.1% (inactive) (at 50.0 µM).

As for `O=C1OC(CCl)CN1/N=C/c1ccc([N+](=O)[O-])o1` (configuration not stated), the growth inhibition under setting [1] was 66% (inactive), the growth inhibition under setting [2] was 92% (active) and the growth inhibition (at 50.0 µM) was 87.9% (active).

Source of the values: PubChem BioAssay (NCI).
